Screening data from PubChem BioAssay.
A selection: hits, their analogues and other compounds. The true share with any hit is near 3.6%.
mHTT CaM bind = inhibitors of human mutant huntingtin-calmodulin interaction. P42858. AlphaScreen His-mHTT/GST-CaM binding, luminescence. inhibition, % at 15 µM. 190,000 tested, 3.6% active
Pf apPOL block = Pf-apPOL DNA polymerase inhibition | Recombinant Pf-apPOL, molecular beacon fluorescence, 1.5 h | 210,000 tested, 0.25% active | inhibition, % at 10 µM
Each line names hits and unclear results; the compound was inactive in the other large screens. Rule as the data show it: active = inhibition above about 50%; inactive = the rest.

S=c1sc2c(N3CCc4ccccc43)ncnc2n1-c1ccccc1	none (no result: Pf apPOL block)
O=c1cc2cc(O)[nH]c(=O)c2c(O)[nH]1	none
Cc1cc(I)ccc1NC(=O)c1cccnc1	none
CN(C)c1cccc2c(S(N)(=O)=O)cccc12	none (no result: Pf apPOL block)
CC(=O)c1cccc(NCN2C(=O)c3ccc(Br)cc3C2=O)c1	none
CCCCNC(=O)C1CCCN(c2ccc(N3CCOCC3)nn2)C1 (configuration not stated)	none
Cc1ccc(CNC(=O)N2CCc3c(nc(-c4ccc(F)cc4)[nH]c3=O)C2)cc1	none
O=C(COc1ccc(Cl)cc1)NCCSc1c[nH]c2ccccc12	none
c1csc(CN2CCN(c3cnn4c(C5CC5)nnc4c3)CC2)c1	none
COc1ccc2[nH]cc(CN3CCC(C(=O)NC4CCCc5ccccc54)CC3)c2c1 (configuration not stated)	mHTT CaM bind 69.2
COc1cccc(Nc2nc(Cl)ccc2[N+](=O)[O-])c1	mHTT CaM bind 71
O=C(NCc1cnccn1)c1ccnc(N2CCNC(c3ccccc3)C2)c1 (configuration not stated)	mHTT CaM bind 70
O=C1CSC(c2cn(-c3ccccc3)nc2-c2cccnc2)N1Cc1ccccc1 (configuration not stated)	none
Cn1ncc(N2CCCC(C(=O)NCCCN3CCCCC3)C2)cc1=O (configuration not stated)	none
O=c1ccc(-c2ccc(F)cc2)nn1CCc1nc(-c2ccc(F)cc2)no1	mHTT CaM bind 70.4
COc1ccc2[nH]cc(CCN3CC(C(=O)Nc4ccc(C)c(Cl)c4)CC3=O)c2c1 (configuration not stated)	mHTT CaM bind 75
COc1cc(C)nc2ccc(NC(=O)Nc3ccccc3)cc12	none
CCOCCCNC(=O)C1CCN(Cc2cc3ccccc3n2Cc2ccccc2)CC1	mHTT CaM bind 75.5
O=C(Nc1ccc(Oc2ccccc2)cc1)c1ccncc1	none
O=C(O)c1ccc(Nc2c([N+](=O)[O-])c(=O)oc3ccccc23)cc1O	none
O=C(Nc1ncc(S(=O)(=O)c2ccc([N+](=O)[O-])cc2)s1)c1ccccc1Cl	none
O=C(Nc1cccc(Cl)c1)Nc1nnc(-c2ccco2)s1	none
COc1ccc(C2=NNC(c3ccc(Br)cc3)C2)c(O)c1 (configuration not stated)	none
Cc1ccc(I)cc1S(=O)(=O)n1nnc2ccccc21	none
O=C(NCCc1c[nH]c2ccccc12)c1cc2n(n1)C(C(F)(F)F)CC(c1ccco1)N2 (configuration not stated)	mHTT CaM bind 61.5
CCNC(=O)N1CCC(c2nc(C)ccc2C(=O)NCC(C)C)CC1	none
CCN1CCN(C(=O)c2cc3c(s2)CCN(C(=O)c2ccc(Cl)cc2)C3)CC1	none
CCC(=O)Nc1ccccc1Cl	none
COc1cc(OC)cc(C(=O)N2CCCC3(C2)Nc2ccccc2NC3=NC(C)(C)C)c1 (configuration not stated)	none
COc1ccc(C2Nc3c(C)ccc(Cl)c3C3C=CCC32)cc1[N+](=O)[O-] (configuration not stated)	none
CC(C)C(=O)Nc1n[nH]c(-c2ccccc2)n1	none
CCOc1ccc(C2(C)CC(=O)NC(=O)N2)cc1 (configuration not stated)	none
COc1ccc(C2C3=C(Nc4ncnn42)c2ccccc2OC3c2ccccc2Cl)cc1OC (configuration not stated)	mHTT CaM bind 70.0
CCOc1cc(C(=O)Nc2ccc(N3CCCC3)cc2)cc(OCC)c1OCC	mHTT CaM bind 79
O=C(NCCN1CCCCC1)c1ccc2ncnc(N3CCCC3)c2c1	none
COc1ccc(C2C3=C(CCCC3=O)Nc3nc(-c4ccccc4)nn32)cc1OC (configuration not stated)	mHTT CaM bind 76
COC(=O)c1ccc(C=C2Oc3cc(O)cc(C)c3C2=O)cc1	none
CCc1ccc(N2N=C(C)/C(=C\c3ccc(N(C)C)cc3)C2=O)cc1	mHTT CaM bind 70.0
CN(C)CCCNC(=O)c1cc2c(n1C)CCN(Cc1ccc(F)cc1)C2	mHTT CaM bind 96
Cc1cc(-c2ccco2)c(C#N)c(SCC(=O)c2ccc(O)c(O)c2)n1	none
Cc1ccc2c(c1)c1cccc3c1n2CCN3CCC(N)=O	mHTT CaM bind 69
CC(O)(CNC(=O)C1CC1)c1ccccc1 (configuration not stated)	none
CCCC1(C)N=C(c2ccc3c(c2)OCO3)CC(c2ccccc2O)N1 (configuration not stated)	mHTT CaM bind 84.0
Cc1cccc(N2CCN(C(=O)C3CCCN(c4cc(=O)n(C)c(=O)n4C)C3)CC2)c1C (configuration not stated)	mHTT CaM bind 51.1
O=C1CCCC2=C1C(c1ccc(OC(F)F)cc1)n1ncnc1N2 (configuration not stated)	none
COc1ccc(NC(=O)C23CC4CC(CC(C4)C2)C3)c2ccccc12	none
Cn1cc2c3c(cccc31)CN(C(=O)NC1CCCCC1)CC2	none
COc1cccc(NC(=O)CN2N=NC3C(=O)N(c4ccc(F)cc4)C(=O)C32)c1 (configuration not stated)	none
COc1ccc(NC(NC(=O)c2ccc([N+](=O)[O-])cc2)C(Cl)(Cl)Cl)cc1 (configuration not stated)	mHTT CaM bind 53.0
CCC(CO)NCC(O)Cn1c(C)c(C)c2ccccc21 (configuration not stated)	none
O=C1CCCC(=O)N1c1ccc(N2CCN(c3cccc(C(F)(F)F)c3)CC2)c([N+](=O)[O-])c1	none
COc1cc(NCc2cc(I)c(O)c(OC)c2)cc(OC)c1	mHTT CaM bind 89
C=C(C)COc1ccc2c(c1C)OC(=Cc1ccco1)C2=O	none
COc1cc(OC)c2ccc(=O)oc2c1C(CCN1CCN(c2ccccc2)CC1)c1ccc(N(C)C)cc1 (configuration not stated)	mHTT CaM bind 83.5
O=C(NC(c1cccc(F)c1)c1ccc2cccnc2c1O)c1ccccc1 (configuration not stated)	mHTT CaM bind 100
O=C(Cc1cccs1)Nc1cnc(-c2ccccc2)nc1	mHTT CaM bind 51.2
CN(Cc1ccc(F)cc1)Cc1cc(=O)n2[nH]c(-c3ccc(Cl)cc3)cc2n1	none
O=C(NCCc1c[nH]c2ccccc12)C(=O)NCCc1c[nH]c2ccccc12	none
COc1cccc(NC2=C(N3CCOCC3)C(=O)c3ccccc3C2=O)c1	none
Cc1ccnc(N2CCC(C(=O)N3CCC(C(N)=O)(N4CCCCC4)CC3)CC2)n1	none
O=c1[nH]c2ccc(Br)cc2c(-c2ccccc2)c1NS(=O)(=O)c1ccccc1	mHTT CaM bind 98
CC(C)C(=O)Nc1nnc2ccccn12	none
NC(=O)/C(=C\c1ccc2c(c1)OCO2)NC(=O)c1ccccc1Cl	none
Cc1cccc(-c2cc3n(n2)CCCN(C(=O)COc2ccc(Cl)cc2)C3)c1	mHTT CaM bind 83
O=C(Cc1ccc(F)cc1)N1CCC(CCOc2ccccc2)CC1	none
COc1ccccc1C1CC(=O)NC(SC)=C1C#N (configuration not stated)	none
CC(=O)Nc1ccc2c(c1)C(N1CCOCC1)=Nc1ccccc1O2	none
COCCNC(=O)c1ccc(N(Cc2ccccc2Cl)S(C)(=O)=O)cc1	none
Cc1ccc(CN2CCC(C(=O)N3CCN(c4ccccc4F)CC3)CC2)cc1	none
